Data from ChEMBL document CHEMBL3988442, “University of Dundee, Small-Polar-MMV Screening Library” (2021).
For some of these results: Results with a measured potency or affinity are listed apart.

Legend:
Parameters in all cases: scale not given: direction of the effect not stated beside the values
[1] = target: Protein translocase subunit SecA (Escherichia coli (strain K12)) (UniProt P10408); assay: Assay to Identify E. coli SecA ATPase Inhibitors; type: functional; conditions: 30 µM
[2] = target: T1, Ubiquitin-activating enzyme e1, putative (Leishmania donovani (strain BPK282A1)) (UniProt E9BSI1); assay: Leishmania donovani Ubiquitin Activating Enzyme (LdE1); type: functional; conditions: 30 µM
T1 sequence (whole entry): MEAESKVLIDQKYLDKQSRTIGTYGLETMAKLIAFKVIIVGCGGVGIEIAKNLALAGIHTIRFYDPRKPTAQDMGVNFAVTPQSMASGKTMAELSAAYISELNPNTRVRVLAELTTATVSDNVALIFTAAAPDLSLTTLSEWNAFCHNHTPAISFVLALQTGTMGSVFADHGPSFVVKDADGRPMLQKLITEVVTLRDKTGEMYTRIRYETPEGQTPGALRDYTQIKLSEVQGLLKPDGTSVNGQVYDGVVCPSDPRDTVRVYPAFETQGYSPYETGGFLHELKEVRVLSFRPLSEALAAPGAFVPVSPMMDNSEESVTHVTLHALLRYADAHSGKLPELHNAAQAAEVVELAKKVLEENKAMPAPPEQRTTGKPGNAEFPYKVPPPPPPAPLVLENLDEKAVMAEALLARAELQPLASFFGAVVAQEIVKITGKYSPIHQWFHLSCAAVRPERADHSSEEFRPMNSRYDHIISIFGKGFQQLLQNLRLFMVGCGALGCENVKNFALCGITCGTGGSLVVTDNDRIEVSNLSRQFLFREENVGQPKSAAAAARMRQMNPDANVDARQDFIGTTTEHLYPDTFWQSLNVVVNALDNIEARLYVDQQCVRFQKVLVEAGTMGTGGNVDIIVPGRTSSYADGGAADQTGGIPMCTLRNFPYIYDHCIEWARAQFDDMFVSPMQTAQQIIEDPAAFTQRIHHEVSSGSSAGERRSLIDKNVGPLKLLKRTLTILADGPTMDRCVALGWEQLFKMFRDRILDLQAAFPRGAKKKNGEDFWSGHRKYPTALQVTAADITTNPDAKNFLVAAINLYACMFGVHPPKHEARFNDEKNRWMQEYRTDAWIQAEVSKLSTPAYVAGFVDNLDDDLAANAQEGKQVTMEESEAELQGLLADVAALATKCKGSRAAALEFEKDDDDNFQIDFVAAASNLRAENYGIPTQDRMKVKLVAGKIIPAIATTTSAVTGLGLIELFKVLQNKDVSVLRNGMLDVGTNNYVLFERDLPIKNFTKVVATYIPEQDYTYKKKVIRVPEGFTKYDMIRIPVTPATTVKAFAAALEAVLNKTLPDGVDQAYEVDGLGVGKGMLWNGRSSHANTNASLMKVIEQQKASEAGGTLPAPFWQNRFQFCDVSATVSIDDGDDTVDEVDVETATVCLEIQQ

[3] = target: AMP-activated protein kinase, AMPK (Homo sapiens) (UniProt P54646+O43741+P54619+Q9UGJ0+Q9Y478+Q13131+Q9UGI9); assay: AMP-dependent Kinase enzyme assay. An in vitro enzyme assay that detects ADP turnover that is directly proportional to AMPK activity. This uses naive AMPK that is activated during the assay with MK-8722; type: functional; conditions: 30 µM
[4] = target: Sialic acid-binding Ig-like lectin 9 (Homo sapiens) (UniProt Q9Y336); assay: Hs-Siglec9 ALPHAscreen SOP 20170721; conditions: 10 µM
[5] = tested on: Trypanosoma cruzi; assay: Trypanosoma cruzi phosphomannomutase and mannose-1-phosphate guanylyltransferase assay; type: functional; conditions: 10 µM
[6] = target: T2, Arginase-2, mitochondrial (Homo sapiens) (UniProt P78540); assay: in vitro enzyme assay to detect the production of urea directly proportional to the activity of Arginase II; type: functional; conditions: 33.3 µM; also: in the data most compounds retested in dose-response had high values
T2 sequence (whole entry): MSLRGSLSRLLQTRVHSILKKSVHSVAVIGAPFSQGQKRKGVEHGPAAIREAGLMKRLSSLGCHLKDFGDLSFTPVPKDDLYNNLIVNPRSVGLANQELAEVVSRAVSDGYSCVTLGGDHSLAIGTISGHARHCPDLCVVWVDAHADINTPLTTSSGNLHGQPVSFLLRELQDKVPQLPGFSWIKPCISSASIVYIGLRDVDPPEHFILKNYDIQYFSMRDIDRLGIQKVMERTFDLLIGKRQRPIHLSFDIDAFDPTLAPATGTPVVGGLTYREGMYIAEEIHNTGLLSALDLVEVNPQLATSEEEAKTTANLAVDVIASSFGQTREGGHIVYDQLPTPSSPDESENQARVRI

[7] = target: T3, Proteasome subunit beta (Trypanosoma cruzi) (UniProt O96673); assay: Trypanosoma cruzi proteasome chymotrypsin-like activity (TcProtChymo) assay.; also: in the data most compounds retested in dose-response had high values; type: functional; conditions: 9.37 µM
T3 sequence (whole entry): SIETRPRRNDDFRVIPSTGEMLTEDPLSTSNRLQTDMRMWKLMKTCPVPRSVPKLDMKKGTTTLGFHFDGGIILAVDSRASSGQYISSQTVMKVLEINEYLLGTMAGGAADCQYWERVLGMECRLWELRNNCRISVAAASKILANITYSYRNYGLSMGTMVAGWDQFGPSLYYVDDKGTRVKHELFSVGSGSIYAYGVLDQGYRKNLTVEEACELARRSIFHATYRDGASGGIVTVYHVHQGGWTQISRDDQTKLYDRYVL

[8] = organism: Homo sapiens; assay: To identify inhibition of the IFN signalling (Jak-Stat) pathway via expression of an eGFP reporter gene under the control of an IFN-stimulated response element (ISRE) containing MxA promoter.; type: functional; conditions: 30 µM
[9] = target: T4, Tyrosyl-tRNA synthetase, putative (Trypanosoma cruzi (strain CL Brener)) (UniProt Q4DSP6); assay: Trypanosoma cruzi tyrosyl tRNA synthetase (TcYRS) _High Tyrosine SOP; type: functional; conditions: 30 µM; also: in the data most compounds retested in dose-response had high values
T4 sequence (whole entry): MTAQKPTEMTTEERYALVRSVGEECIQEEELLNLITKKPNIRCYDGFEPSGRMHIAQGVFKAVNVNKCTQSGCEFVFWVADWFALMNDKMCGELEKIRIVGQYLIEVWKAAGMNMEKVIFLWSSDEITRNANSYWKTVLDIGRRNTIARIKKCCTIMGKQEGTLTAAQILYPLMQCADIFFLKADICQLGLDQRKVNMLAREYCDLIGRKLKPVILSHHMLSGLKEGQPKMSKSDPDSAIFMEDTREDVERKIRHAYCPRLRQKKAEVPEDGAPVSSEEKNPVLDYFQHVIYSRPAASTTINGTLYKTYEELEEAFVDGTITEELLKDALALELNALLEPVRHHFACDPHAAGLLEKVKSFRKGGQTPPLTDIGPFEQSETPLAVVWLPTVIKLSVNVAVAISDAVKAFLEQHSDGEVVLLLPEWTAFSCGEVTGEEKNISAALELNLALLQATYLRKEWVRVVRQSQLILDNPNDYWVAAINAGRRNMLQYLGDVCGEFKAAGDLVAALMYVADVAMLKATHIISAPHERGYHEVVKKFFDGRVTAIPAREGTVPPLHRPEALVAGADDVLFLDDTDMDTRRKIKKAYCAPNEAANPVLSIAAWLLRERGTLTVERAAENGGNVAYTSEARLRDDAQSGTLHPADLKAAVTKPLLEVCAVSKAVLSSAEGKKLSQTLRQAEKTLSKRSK

[10] = target: T4, Tyrosyl-tRNA synthetase, putative (Trypanosoma cruzi (strain CL Brener)); assay: Trypanosoma cruzi tyrosyl tRNA synthetase (TcYRS) SOP; type: functional; conditions: 30 µM
[11] = target: Chromo domain-containing protein 1 (Saccharomyces cerevisiae (strain ATCC 204508 / S288c) (Baker's yeast)) (UniProt P32657); assay: ScCHD-1 Enzyme Inhibition Assay; type: functional; conditions: 30 µM; also: in the data most compounds retested in dose-response had high values
Chain of Chromo domain-containing protein 1 (Saccharomyces cerevisiae (strain ATCC 204508 / S288c) (Baker's yeast)) (P32657 whole entry, the tested form may be a part): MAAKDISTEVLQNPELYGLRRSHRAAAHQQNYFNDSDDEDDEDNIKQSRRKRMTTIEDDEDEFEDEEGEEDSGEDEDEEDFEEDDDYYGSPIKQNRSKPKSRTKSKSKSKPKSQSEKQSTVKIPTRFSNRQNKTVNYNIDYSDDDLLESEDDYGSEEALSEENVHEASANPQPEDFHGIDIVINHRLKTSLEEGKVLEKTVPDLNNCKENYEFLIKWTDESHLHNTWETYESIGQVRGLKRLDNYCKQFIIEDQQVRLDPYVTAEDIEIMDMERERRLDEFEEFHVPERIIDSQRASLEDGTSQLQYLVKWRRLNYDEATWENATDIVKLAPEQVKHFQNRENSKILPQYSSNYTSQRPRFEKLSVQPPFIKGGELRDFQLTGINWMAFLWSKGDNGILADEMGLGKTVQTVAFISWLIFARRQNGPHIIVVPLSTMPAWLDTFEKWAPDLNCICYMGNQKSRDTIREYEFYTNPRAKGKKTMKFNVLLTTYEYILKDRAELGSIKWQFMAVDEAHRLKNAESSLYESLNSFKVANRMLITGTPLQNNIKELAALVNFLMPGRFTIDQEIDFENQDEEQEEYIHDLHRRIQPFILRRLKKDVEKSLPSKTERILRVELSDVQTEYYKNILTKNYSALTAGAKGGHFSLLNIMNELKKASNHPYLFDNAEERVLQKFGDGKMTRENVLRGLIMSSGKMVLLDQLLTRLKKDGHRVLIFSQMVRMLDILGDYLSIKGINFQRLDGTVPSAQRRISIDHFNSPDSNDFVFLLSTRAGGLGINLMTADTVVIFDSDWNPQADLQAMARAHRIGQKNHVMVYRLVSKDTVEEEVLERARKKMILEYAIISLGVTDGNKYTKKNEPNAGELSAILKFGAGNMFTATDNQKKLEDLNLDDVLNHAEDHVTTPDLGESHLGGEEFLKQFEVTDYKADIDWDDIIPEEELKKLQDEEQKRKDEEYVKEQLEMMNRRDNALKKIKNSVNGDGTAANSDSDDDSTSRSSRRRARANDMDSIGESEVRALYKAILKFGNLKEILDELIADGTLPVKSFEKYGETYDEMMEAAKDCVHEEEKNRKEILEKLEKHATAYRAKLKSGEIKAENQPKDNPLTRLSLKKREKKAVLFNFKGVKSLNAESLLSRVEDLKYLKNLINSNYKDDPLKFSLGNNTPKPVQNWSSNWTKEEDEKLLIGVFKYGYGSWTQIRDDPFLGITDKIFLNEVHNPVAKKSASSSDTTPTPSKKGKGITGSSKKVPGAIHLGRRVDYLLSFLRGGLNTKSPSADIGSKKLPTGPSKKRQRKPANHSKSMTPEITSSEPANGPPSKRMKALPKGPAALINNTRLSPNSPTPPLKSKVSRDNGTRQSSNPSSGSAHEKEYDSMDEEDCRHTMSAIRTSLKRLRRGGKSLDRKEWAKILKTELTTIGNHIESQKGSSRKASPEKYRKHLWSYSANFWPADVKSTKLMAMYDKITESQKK

Chain of Protein translocase subunit SecA (Escherichia coli (strain K12)) (P10408 whole entry): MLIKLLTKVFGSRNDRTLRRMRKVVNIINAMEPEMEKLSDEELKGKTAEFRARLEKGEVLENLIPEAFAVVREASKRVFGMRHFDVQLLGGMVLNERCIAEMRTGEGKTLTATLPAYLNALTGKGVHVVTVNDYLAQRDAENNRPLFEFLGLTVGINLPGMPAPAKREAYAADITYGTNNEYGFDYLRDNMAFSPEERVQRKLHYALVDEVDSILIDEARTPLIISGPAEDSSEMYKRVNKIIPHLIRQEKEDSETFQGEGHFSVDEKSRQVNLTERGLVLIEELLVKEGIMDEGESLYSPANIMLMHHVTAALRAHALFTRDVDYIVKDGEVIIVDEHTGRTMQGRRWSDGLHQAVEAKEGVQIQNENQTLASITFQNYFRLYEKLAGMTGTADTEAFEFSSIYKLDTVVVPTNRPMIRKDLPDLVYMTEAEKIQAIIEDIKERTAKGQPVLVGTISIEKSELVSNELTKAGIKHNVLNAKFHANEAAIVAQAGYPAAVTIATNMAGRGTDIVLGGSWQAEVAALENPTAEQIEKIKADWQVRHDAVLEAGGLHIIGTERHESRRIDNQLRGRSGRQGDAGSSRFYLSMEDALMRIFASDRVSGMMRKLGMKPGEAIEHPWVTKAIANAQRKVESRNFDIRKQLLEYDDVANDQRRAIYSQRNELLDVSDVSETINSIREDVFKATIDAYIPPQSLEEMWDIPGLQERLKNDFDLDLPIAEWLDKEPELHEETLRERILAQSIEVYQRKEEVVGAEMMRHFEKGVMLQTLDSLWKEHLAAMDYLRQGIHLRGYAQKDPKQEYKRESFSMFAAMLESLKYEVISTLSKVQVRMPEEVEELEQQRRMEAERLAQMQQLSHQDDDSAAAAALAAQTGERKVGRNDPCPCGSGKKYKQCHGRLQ
Chain of Sialic acid-binding Ig-like lectin 9 (Homo sapiens) (Q9Y336 whole entry): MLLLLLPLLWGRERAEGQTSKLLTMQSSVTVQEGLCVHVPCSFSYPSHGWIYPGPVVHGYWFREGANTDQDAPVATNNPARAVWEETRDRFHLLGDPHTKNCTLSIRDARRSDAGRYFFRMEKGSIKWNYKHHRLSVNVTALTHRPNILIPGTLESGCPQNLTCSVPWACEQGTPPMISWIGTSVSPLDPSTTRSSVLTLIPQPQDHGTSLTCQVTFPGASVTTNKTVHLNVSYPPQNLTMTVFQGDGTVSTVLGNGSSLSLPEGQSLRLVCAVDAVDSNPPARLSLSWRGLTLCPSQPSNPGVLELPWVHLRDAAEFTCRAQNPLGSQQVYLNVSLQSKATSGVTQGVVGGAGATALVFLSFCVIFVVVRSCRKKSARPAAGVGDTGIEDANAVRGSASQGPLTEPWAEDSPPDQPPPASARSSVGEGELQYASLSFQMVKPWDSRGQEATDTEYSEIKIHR

SMILES	Percent Effect [1]	Percent Effect [2]	Percent Effect [3]	Percent Effect [4]	Percent Effect [5]	Percent Effect [6]	Percent Effect [7]	Percent Effect [8]	Percent Effect [9]	Percent Effect [10]	Percent Effect [11]
CCC1(CC)Cc2ccccc2-c2nc(CN(C)C)nc(O)c21	-3.62%	10.5%	5%	4.55%	0.292%	-5.92%	12.8%	14.4%	5.32%	10.4%	-3.79%
Cc1ccc(C(=O)N2CCn3cc(CN(C)Cc4ccco4)nc3C2)o1	2.2%	0%	3.27%	0.0829%	-4.24%	3.23%	3.13%	0.489%	1.06%	3.85%	105%
CN(C)C(=O)CN1C[C@@H]2CC[C@H](C1)N(C(=O)CCn1cncn1)C2	-2.58%	5.41%	-3.51%	3.26%	-1.16%	-0.952%	2.76%	-15.8%	6.88%	9.76%	-3.62%
CN1CCN(Cc2ccccc2CNC(=O)c2ccc(Br)cc2)CC1	-4.93%	8.11%	-2.99%	8.77%	0.0978%	1.24%	5.92%	-4.85%	3.23%	16.1%	-1.46%
CCc1ccc(CNC(=O)N2CCN(Cc3cc(C)no3)CC2)s1	-3.56%	15.8%	7.06%	-6.42%	-9.24%	-1.08%	17.2%	13.6%	2.46%	6.17%	-7.04%
